Experimental data as given in PubChem BioAssay (NCI).
Compounds without any hit were thinned out: in the full panel of roughly 83,000, 20% have a hit.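 Values shown are percent growth following 48 h exposure of cells in 96-well plates to a single concentration of compound; below 10 was considered active.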 The source made the active and inactive calls.

Tests used:
Experiment in all cases: NCI-60 one-dose screen, 48 h (100 = growth as untreated, 0 = no growth, -100 = all killed)
Conditions in all cases: 10 µM unless noted
T-47D breast = tested on: T-47D breast
BT-549 breast = tested on: BT-549 breast
MDA-MB-435 melanoma = tested on: MDA-MB-435 melanoma
SW-620 colon = tested on: SW-620 colon
MCF7 breast = tested on: MCF7 breast
HCT-116 colon = tested on: HCT-116 colon
HCC-2998 colon = tested on: HCC-2998 colon
KM12 colon = tested on: KM12 colon

SMILES | growth (T-47D breast) | growth (BT-549 breast) | growth (MDA-MB-435 melanoma) | growth (SW-620 colon) | growth (MCF7 breast) | growth (HCT-116 colon) | growth (HCC-2998 colon) | growth (KM12 colon)
CC1(C)CC[C@]2(C(=O)O)CC[C@]3(C)C(=CCC4[C@@]5(C)C[C@@H](O)[C@@H]6OC(c7cccc([N+](=O)[O-])c7)OC[C@@]6(C)C5CC[C@]43C)C2C1 (stereo partly specified) | 93.1% (inactive) | 77.3% (inactive) | 85.5% (inactive) | 73.7% (inactive) | 74.4% (inactive) | 49.5% (inactive) | 42% (inactive) | 46.1% (inactive)
COc1ccc2oc3c4[nH]c5ccccc5c4c4c(c3c2c1)C(=O)N(O)C4=O | 97.7% (inactive) | 104% (inactive) | 106% (inactive) | 92.1% (inactive) | 90.3% (inactive) | 104% (inactive) | 101% (inactive) | 101% (inactive)
Cc1occc1-c1nc2s/c(=C\c3cn(-c4ccccc4)nc3-c3ccccc3)c(=O)n2n1 | 95.2% (inactive) | 97.7% (inactive) | 98.9% (inactive) | 97.5% (inactive) | 91.9% (inactive) | 98.7% (inactive) | 101% (inactive) | 102% (inactive)
O=S(=O)(NCCCNc1nccc(-n2cnc3ccccc32)n1)c1ccc(F)cc1 | 25.5% (inactive) | 34.9% (inactive) | 64.6% (inactive) | 96.2% (inactive) | 63.7% (inactive) | 58.7% (inactive) | 102% (inactive) | 48.9% (inactive)
O=C1[C@H]2Cc3c([nH]c4ccccc34)[C@@H](c3c(Cl)cccc3Cl)N2C(=O)CN1C1CCN(Cc2ccccc2)CC1 | 102% (inactive) | 106% (inactive) | 0.213% (active) | 44.5% (inactive) | 47.5% (inactive) | -1.46% (active) | 102% (inactive) | 84.5% (inactive)
Cn1c2ccc(Br)cc2c2c3c(c4c5cc(F)ccc5oc4c21)C(=O)N(O)C3=O | 63% (inactive) | 89.4% (inactive) | 101% (inactive) | 54.5% (inactive) | 41.3% (inactive) | 75% (inactive) | 94.6% (inactive) | 92.6% (inactive)
Cn1cc2c(c1)-c1c(sc3nc(-c4ccc(NC(=O)Nc5cc(C(C)(C)C)on5)cc4)cn13)CC2 | 30.2% (inactive) | 71.3% (inactive) | 51.9% (inactive) | 73% (inactive) | 15.6% (inactive) | 39% (inactive) | 63.1% (inactive) | 21.7% (inactive)
N#C/C(=C\c1ccc(-c2ccc(F)cc2)o1)C(=O)Nc1ncc(Cc2ccc(Cl)cc2Cl)s1 | -5.01% (active) | -15.8% (active) | -20.4% (active) | -67.1% (active) | -5.46% (active) | -61.4% (active) | 79.8% (inactive) | 13.4% (inactive)
CNC(=O)c1c(NC(=O)c2ccc(F)cc2F)sc2c1CCC(=O)C2 | -14.2% (active) | 6.83% (active) | 12.2% (inactive) | 5.05% (active) | 7.35% (active) | 7% (active) | 13.5% (inactive) | 9.65% (active)
CCOC(=O)Nc1cccc(-n2cnc3cc(-c4ccc(O)cc4)ccc32)c1 | 12.8% (inactive) | 39.3% (inactive) | -16% (active) | 25.5% (inactive) | 18.2% (inactive) | 10.3% (inactive) | 30.2% (inactive) | 3.22% (active)
Nc1cc(F)ccc1NC(=O)c1ccc(NC(=O)C/C=C/c2cccnc2)cn1 | 5.13% (active) | 25.3% (inactive) | 13.7% (inactive) | 10.6% (inactive) | 5.2% (active) | -13.2% (active) | 15.5% (inactive) | 24.5% (inactive)
CCC(C)[C@H]1OC(=O)[C@H](C(C)C)N(C)C(=O)[C@@H](C(C)C)OC(=O)[C@H](C(C)C)N(C)C(=O)[C@@H](C(C)CC)OC(=O)[C@H](C(C)C)N(C)C1=O (stereo partly specified) | 3.65% (active) | 0.725% (active) | 16.1% (inactive) | 17.3% (inactive) | 8.27% (active) | 8.58% (active) | 23.4% (inactive) | 15.7% (inactive)
Oc1ccc(CSc2nnc(-c3ccc(Oc4ccccc4)cc3)n2-c2ccccc2)c2cccnc12 | 4.84% (active) | 21.7% (inactive) | 13.7% (inactive) | 12.8% (inactive) | 4.86% (active) | 14.5% (inactive) | 30.3% (inactive) | 17.7% (inactive)
C=C(C)[C@@H]1CC[C@]2(COS(C)(=O)=O)CC[C@]3(C)[C@H](CC[C@@H]4[C@@]5(C)CCCNC(C)(C)[C@@H]5CC[C@]43C)[C@@H]12 | 77.5% (inactive) | 93.9% (inactive) | 44.9% (inactive) | 4.87% (active) | 3.49% (active) | 15.6% (inactive) | 16.4% (inactive) | 26.2% (inactive)
O=C(c1ccc(O)cc1)[C@@H]1[C@@H]2CCCN2[C@@]2(C(=O)N(C(=O)c3ccc(F)cc3)c3ccccc32)[C@H]1c1ccc(F)cc1 | 89% (inactive) | 98.5% (inactive) | 88.1% (inactive) | 113% (inactive) | 86.3% (inactive) | 91.4% (inactive) | 108% (inactive) | 100% (inactive)
C#C[C@]1(O)CC[C@H]2[C@@H]3CC=C4c5sc(Nc6cc(Cl)ccn6)nc5CC[C@]4(C)[C@H]3CC[C@@]21C | 36.6% (inactive) | 20% (inactive) | -61.6% (active) | -1.44% (active) | -64% (active) | 14.4% (inactive) | 39.8% (inactive) | -0.602% (active)
COc1ccc(/C=N/Nc2nc(N/N=C/c3ccc(OC)cc3O)nc(N3CCOCC3)n2)c(O)c1 | 42.4% (inactive) | 90.3% (inactive) | 81% (inactive) | 36.3% (inactive) | 51.7% (inactive) | 34.4% (inactive) | 81.1% (inactive) | 51.4% (inactive)
CCN1C(=O)N(CC)C2C1NN=C1SC(c3ccccc3)=CC(=O)N12 (stereo unspecified) | 42.1% (inactive) | -4.35% (active) | -33.3% (active) | 18.3% (inactive) | 17.7% (inactive) | 14.9% (inactive) | 21.1% (inactive) | 27.2% (inactive)
COc1ccc(N2CCN(C(=O)CSc3ccc(-c4nc5cc(C)c(C)cc5[nH]4)cn3)CC2)cc1 | 21.5% (inactive) | 32.9% (inactive) | 73.1% (inactive) | 85.5% (inactive) | 42.8% (inactive) | 74.3% (inactive) | 94.2% (inactive) | 53.2% (inactive)
COc1cc(CNC(=O)Cc2ccccc2[N+](=O)[O-])ccc1OCC(=O)NO | 103% (inactive) | 106% (inactive) | 106% (inactive) | 110% (inactive) | 95.1% (inactive) | 107% (inactive) | 108% (inactive) | 101% (inactive)
O=C(/C=C/Nc1ccc(S(=O)(=O)O)cc1)c1ccc(F)cc1 | 99.4% (inactive) | 119% (inactive) | 100% (inactive) | 94.8% (inactive) | 90% (inactive) | 107% (inactive) | 106% (inactive) | 104% (inactive)
Cc1[nH]nc2ccc(-c3nc4cnc(N5CCN(C)CC5)cn4c3Nc3ccc(F)cc3Br)cc12 | 38.9% (inactive) | 91.1% (inactive) | 30.7% (inactive) | 32.8% (inactive) | 15.5% (inactive) | 11% (inactive) | 69.8% (inactive) | 59.3% (inactive)
CC(C)=CCc1c(O)c(CC=C(C)C)c2c(c1O)C(=O)C1=C[C@@H]3C[C@H]4C(C)(C)O[C@@](C/C=C(\C)C(=O)O)(C3=O)[C@@]14O2 | 1.27% (active) | -8.98% (active) | -5.58% (active) | -34.6% (active) | -5.87% (active) | -35.8% (active) | -87.1% (active) | -18.4% (active)
Cn1c2ccccc2c2c3c(c4c5ccc(Br)cc5oc4c21)C(=O)N(O)C3=O | 19.5% (inactive) | 64.9% (inactive) | 88.5% (inactive) | 59.3% (inactive) | 19.2% (inactive) | 65.7% (inactive) | 91.8% (inactive) | 92.4% (inactive)
CN(C)C(=O)C1=NC(CO)C(=O)N(c2ccc(Cl)cc2)N1 (stereo unspecified) | 98.6% (inactive) | 99.2% (inactive) | 106% (inactive) | 103% (inactive) | 95.6% (inactive) | 88.3% (inactive) | 109% (inactive) | 98.2% (inactive)
CCOC(=O)C1=C(C)Nc2nc3ccccc3n2C1c1ccccc1 (stereo unspecified) | 95.5% (inactive) | 101% (inactive) | 96.6% (inactive) | 87.8% (inactive) | 87.8% (inactive) | 69.1% (inactive) | 114% (inactive) | 98.1% (inactive)
C#Cc1ccc(NC(=O)c2ccc(/C=C/C(=O)c3nccn3C)cc2)c(F)c1 | 14.6% (inactive) | 40.2% (inactive) | 27.9% (inactive) | 18.9% (inactive) | 11% (inactive) | 18% (inactive) | 82.6% (inactive) | 23.5% (inactive)
